Source: PubChem BioAssay AID588342 (National Center for Advancing Translational Sciences (NCATS), 2011)
In all, about 360,000 compounds went through this assay and about 25,000 (6.9%) were called active. Roughly 9% stayed inconclusive and do not appear here. The sample holds actives, similar compounds and a random draw of the others, so the mix is not that of the screen. Calls follow the shape of the dose curve; as a rule, active = well fitted inhibition curve with a large enough effect; inconclusive = small, poorly fitted or top-dose-only effect; inactive = flat fitted curve, though single readings scatter.

Molecular target: Luciferin 4-monooxygenase (Photinus pyralis) (UniProt P08659)
Assay: qHTS profiling assay for firefly luciferase inhibitor/activator using purifed enzyme and Km concentrations of substrates (counterscreen for miR-21 project); also: nearly all actives have a fitted effect of over 55% in size;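 as to activity change, negative = inhibition: plate controls were vehicle for no effect and reference inhibitor for full effect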
Conditions: purified FLuc, luminescence inhibition; series mostly up to 57.5 µM; activity change, negative = inhibition: at the top concentration
Method in brief: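 Purified P. pyralis luciferase (10nM final) with 10uM D-luciferin and 10uM ATP (Km levels) in 50mM Tris acetate pH 7.5, 10mM Mg acetate, 0.01% Tween-20, 0.05% BSA; qHTS 6-point titration, ~60 µM downward; luminescence read.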
Potency is read from the fitted curve at half-maximal effect.

Chain of Luciferin 4-monooxygenase (Photinus pyralis) (P08659 whole entry, looked up): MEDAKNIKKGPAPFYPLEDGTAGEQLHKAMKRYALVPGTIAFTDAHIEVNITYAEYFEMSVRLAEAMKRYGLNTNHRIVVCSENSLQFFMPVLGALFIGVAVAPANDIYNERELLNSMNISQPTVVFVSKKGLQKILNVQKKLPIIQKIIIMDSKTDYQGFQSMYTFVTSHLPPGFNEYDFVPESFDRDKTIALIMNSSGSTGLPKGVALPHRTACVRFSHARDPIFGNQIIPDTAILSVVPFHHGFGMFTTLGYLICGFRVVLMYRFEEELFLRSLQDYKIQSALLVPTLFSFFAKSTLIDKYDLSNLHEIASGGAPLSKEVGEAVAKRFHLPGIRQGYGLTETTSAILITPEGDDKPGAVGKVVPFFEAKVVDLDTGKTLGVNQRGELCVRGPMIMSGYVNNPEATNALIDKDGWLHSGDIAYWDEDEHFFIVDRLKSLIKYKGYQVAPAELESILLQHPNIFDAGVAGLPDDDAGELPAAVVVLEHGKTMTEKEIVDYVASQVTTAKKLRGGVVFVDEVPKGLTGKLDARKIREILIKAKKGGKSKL

Row | Compound | activity change, negative = inhibition | Potency
1 | CC(CC(=O)Nc1ccccc1)n1ccnc1 (stereo not drawn) | -1.48% (inactive) | 
2 | O=C(C1CC(=O)N(C2CCCC2)C1)N1CCN(c2cccc(C(F)(F)F)c2)CC1 (stereo not drawn) | 3.15% (inactive) | 
3 | CCNc1nc(-c2cc3ccccc3o2)cs1 |  | 0.601 µM (active)
4 | O=C(NC(Nc1nc2ccc([N+](=O)[O-])cc2s1)(C(F)(F)F)C(F)(F)F)c1ccccc1 | -0.0039% (inactive) | 
5 | Cc1ccc(C)c(-n2cc(CN3CCN(C(=O)c4ncn[nH]4)CC3)c(-c3ccccc3)n2)c1 | -4.47% (inactive) | 
6 | COc1ccc(OC)c(CCNC(=O)CCCn2c(=O)c3cccn3c3cccnc32)c1 | -0.342% (inactive) | 
7 | CN(C)CCCn1c(-c2ccc(Cl)cc2)csc1=Nc1ccccc1 | 1.01% (inactive) | 
8 | COc1ccc(-n2nnc(-c3nsc(NC(=O)c4ccc(C)c(C)c4)n3)c2C)cc1Cl | 1.79% (inactive) | 
9 | Cc1ccc(CN2CC(C(=O)NNC(=O)Cn3ccc(C(F)(F)F)n3)CC2=O)cc1 (stereo not drawn) | 4.2% (inactive) | 
10 | O=C(Nc1ccc2c(c1)CCC2)c1cccc(S(=O)(=O)N2CCN(c3ccc(F)cc3)CC2)c1 | 8.68% (inactive) | 
11 | Cc1ccccc1CSc1nnc(-c2cccnc2)n1N | -0.836% (inactive) | 
12 | CCOc1ccccc1CNC(=O)c1cnc2c(-c3ccc(OCC)c(OCC)c3)c(C)nn2c1C | -1.62% (inactive) | 
13 | Cc1onc(-c2ccccc2)c1C(=O)N1CCN(S(=O)(=O)c2ccccc2C(F)(F)F)CC1 | 3.66% (inactive) | 
14 | COc1ccc(NC(=O)c2ccc3nc(CCc4ccccc4)oc3c2)c(OC)c1 | -16.3% (inactive) | 
15 | Cc1ccc(Cl)cc1NC(=O)NC1COc2ccccc2C1 (stereo not drawn) | 0.229% (inactive) | 
16 | COc1cc(OC)c(S(=O)(=O)Nc2ccccc2C(=O)O)cc1S(=O)(=O)Nc1ccccc1C(=O)O | -6.46% (inactive) | 
17 | CCOC(=O)c1c(C)[nH]c(CCC(=O)NCCCN2CCN(c3cccc(Cl)c3)CC2)c1C | -6.7% (inactive) | 
18 | Cc1ccccc1C(=O)Nc1ccc(N2CCCCCC2)cc1 |  | 10.7 µM (active)
19 | O=S(=O)(NCCCN1CCOCC1)c1ccc(F)c(Cl)c1 | 0.23% (inactive) | 
20 | Cc1cccc(NC(=O)c2ccc3nc(C(C)C)oc3c2)c1C | 4.06% (inactive) | 
21 | CC(=O)c1c(Nc2ccccc2)sc(C(=O)c2ccccc2)c1C | -3.32% (inactive) | 

Row | Compound | activity change, negative = inhibition | Potency
22 | COc1ccc(NC(=O)N2CCC(Cc3ccccc3)CC2)cc1 |  | 15.1 µM (active)
23 | COc1ccc(NC(=O)Cn2c(=O)cc(C)c3c(C)nn(-c4cccc(Cl)c4C)c32)cc1OC | 4.01% (inactive) | 
24 | NS(=O)(=O)c1ccccc1NC(=O)c1c(O)c2ccccc2[nH]c1=O |  | 9.53 µM (active)
25 | COc1ccc(C(=O)Nc2nncs2)c(OC)c1 |  | 8.49 µM (active)
26 | O=C(Nc1ccc(F)cc1F)c1cnn(-c2ccc(F)cc2)c1-n1cccc1 | 0.499% (inactive) | 
27 | O=C(COC(=O)c1ccccc1Br)Nc1nnc(-c2ccccc2)o1 | -7.96% (inactive) | 
28 | Cc1ccc2nc(C)c3c(c2c1)N(c1ccccc1)CC3 | 0.878% (inactive) | 
29 | O=C(O)CCn1c(O)c(C=C2N=c3ccccc3=N2)sc1=S |  | 1.07 µM (active)
30 | CCS(=O)(=O)c1ccc(O)c(NC(=O)COc2ccc(Cl)cc2)c1 |  | 16.9 µM (active)
31 | C/C(=C\c1ccccc1)C1NC(=O)c2c(sc3c2CCCC3)N1 (stereo not drawn) | 2.44% (inactive) | 
32 | CCCCN(C(=O)c1nn(C)c(=O)c2ccccc12)c1c(N)n(CCC)c(=O)[nH]c1=O | 0.567% (inactive) | 
33 | Cc1nc2ccccc2c(=O)n1-c1ccc(NS(=O)(=O)c2ccc(F)cc2F)cc1 | 1.87% (inactive) | 
34 | O=c1c2ccccc2nc2n1C(CSc1ccc(Cl)cc1)CN2 (stereo not drawn) | 4.01% (inactive) | 
35 | CC(C)Cn1c(=O)c2ccccc2n2c(-c3cccc(Cl)c3)nnc12 | -7.72% (inactive) | 
36 | Cc1ccc(NC(=O)CCCNC(=O)c2ccc(Cl)cc2)cc1S(=O)(=O)N1CCCCC1 | -1.07% (inactive) | 
37 | Cc1ccc(N(NC(=O)C(C)(C)O)C(=O)c2ccccc2)cc1C | 6.23% (inactive) | 
38 | Cc1ccc(N(C)C(=O)C2CCN(S(=O)(=O)c3ccc4c(c3)CCCN4C(=O)C3CCC3)CC2)cc1 | -2.8% (inactive) | 
39 | Cc1ccc(Cl)cc1NC(=O)/C(C#N)=C\c1cn(Cc2ccc(F)cc2)c2ccccc12 | 0.524% (inactive) | 
40 | COc1ccccc1CNCc1ccc(C(=O)O)s1 | 2.57% (inactive) | 
41 | COc1cc(C(CC(=O)NCCC(C)C)N2Cc3ccccc3C2=O)cc(OC)c1OC (stereo not drawn) | -0.101% (inactive) | 
42 | O=C(/C=C/c1ccc(Cl)cc1Cl)c1cccnc1 |  | 15.1 µM (active)

Row | Compound | activity change, negative = inhibition | Potency
43 | COc1cccc2c(N/N=C/c3ccco3)cc(C)nc12 | -6.22% (inactive) | 
44 | CC1=C(c2ccc(Cl)cc2)S(=O)(=O)N=C1N1CCN(c2cc(C)ccc2C)CC1 | -4.39% (inactive) | 
45 | COCCNC(=S)c1ccc(OC)cc1 | -8.55% (inactive) | 
46 | O=C(O)c1ccc(N=NN2CCOCC2)cc1 | 1.54% (inactive) | 
47 | CC(=O)N/N=C(\C)c1ccc(Br)cc1Br | 1.38% (inactive) | 
48 | CCC(=O)Nc1ccc(C(=O)Nc2cccc(OC)c2)cc1 |  | 23.9 µM (active)
49 | Cc1c(C(=O)Nc2cccc(Cl)c2)oc2ccc(S(=O)(=O)N3CCOCC3)cc12 | 2.19% (inactive) | 
50 | O=C(CCn1c(=O)c2ccccc2n(Cc2ccc(Cl)cc2)c1=O)NCc1ccc2c(c1)OCO2 | -1.28% (inactive) | 
51 | COc1ccccc1N1CCN(C(=O)C2Cc3ccccc3CN2C(=O)c2ccco2)CC1 (stereo not drawn) | 3.04% (inactive) | 
52 | CC(=O)Nc1ccc(S(=O)(=O)N2CCN(c3ccccc3)CC2)cc1 | -1.03% (inactive) | 
53 | O=C(Cn1nc(C(F)(F)F)c2c1CCCC2)Nc1ccc(Cl)cc1 | -4.17% (inactive) | 
54 | CCn1nnnc1SCC(=O)c1ccc(C)cc1C |  | 6.75 µM (active)
55 | Cc1cc(C)cc(NC(=O)CN2C(=O)c3ccccc3C2=O)c1 | -1.43% (inactive) | 
56 | O=C(CN1CCN(c2ccc(O)cc2)CC1)Nc1ccc(-c2ccccc2)cc1 | 2.93% (inactive) | 
57 | COc1ccc(OC)c(-c2noc(N3CCN(c4cc(Cl)ccc4C)CC3)n2)c1 | 2.18% (inactive) | 
58 | O=C(Nc1ccc2c(c1)OCCO2)c1ccoc1 |  | 21.3 µM (active)
59 | COc1ccc(/C=N/NC(=O)c2ccc(Cl)cc2)cc1COC(C)=O | -13.1% (inactive) | 
60 | O=C(COc1ccc(Cl)cc1)Nc1ccccc1OCc1cc(=O)n2ccccc2n1 | -16.9% (inactive) | 
61 | CCn1c(CNC(=O)C23CC4CC(CC(C4)C2)C3)nnc1SCC(=O)Nc1ccc(OC)cc1 | 2.85% (inactive) | 
62 | O=C(NCCCN1CCCC1=O)c1ccc(S(=O)(=O)Nc2ccccc2)cc1 | -0.641% (inactive) | 
63 | COc1ccc(C2COC(=O)C2=N)c(NC(=O)c2ccccc2)c1 (stereo not drawn) | 4.01% (inactive) | 
